tim23-1 inh: tim23-1 yeast growth inhibition; S. cerevisiae tim23-1 growth, BacTiter-Glo luminescence, 24 h; inhibition, % at 20 µM; actives 1.3% (n = 330,000);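 active = growth inhibition of the mutant yeast at or above 50%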;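 note: temperature-sensitive mutant grown at 25 °C; plate controls were DMSO-treated mutant yeast for no effect and medium wells lacking yeast for full effect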
TIM10 inh: inhibits growth of TIM10 yeast strain. AID 463195. S. cerevisiae TIM10 strain growth, BacTiter-Glo luminescence, 24 h. actives 1.4% (n = 330,000). inhibition, % at 10 µM;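 active = inhibition of 40% or more at the single tested concentration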;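 note: wild-type TIM10 isogenic control strain grown at permissive 25 °C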
CR mimetic SO: caloric restriction mimetics inhibiting age-related superoxide in yeast | S. cerevisiae aged cells, superoxide DHE fluorescence; active compounds read low | superoxide response (% of plate mean), % at 10 µM | actives 0.18% (n = 330,000);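 active = superoxide response under a set limit, about three screen SD below normal, cut at about 65% in these data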;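 note: yeast aged for seven days with compound at 30 °C before DHE staining; 100% = average MFI of all compound-treated wells on the plate with controls excluded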
tim10-1 inh: inhibits growth of tim10-1 mutant yeast; actives 2.2% (n = 330,000); inhibition, % at 20 µM; S. cerevisiae tim10-1 ts strain growth, BacTiter-Glo, 24 h; AID 463190;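 active = inhibition of at least 40%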;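 note: mutant grown at 25 °C; 0% = DMSO wells with yeast and 100% = wells holding no yeast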
NALP3 yeast inh: inhibitors of NALP3 inflammasome in yeast; Yeast reconstituted NLRP3/ASC/caspase-1, beta-gal luminescence, 24 h; inhibition, % at 10 µM; actives 0.39% (n = 330,000); AID 2825;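 active = inhibition of 50% or more; inactive = inhibition below 50%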;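 note: plate controls were induced DMSO wells for no effect and uninduced yeast grown without galactose for full effect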
tim10-1 conf: confirmation of tim10-1 mutant yeast growth inhibitors; AID 463213; inhibition, % at 20 µM; actives 56% (n = 7,400); shares compounds with tim10-1 inh; S. cerevisiae tim10-1 ts strain growth, BacTiter-Glo, 24 h;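 active = inhibition of yeast growth at or above a set limit in either of two repeat tests at 20 µM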;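 note: tim10-1 mutant grown at permissive 25 °C to find synthetic lethal compounds; 0% = DMSO yeast wells and 100% = medium wells without yeast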
* hit, by the source's call; nt = no result given. A selection: hits, their analogues and other compounds. The true share with any hit is near 3.8%.

SMILES | tim23-1 inh | TIM10 inh | CR mimetic SO | tim10-1 inh | NALP3 yeast inh | tim10-1 conf
CCCCOP(=O)(c1ccc(N(C)C)cc1)C(O)c1ccccc1F (stereo unspecified) | 24.4 | 30.7 | 77.4 | 42.6* | 0.0 | 20.9
CCCc1ccc(-c2cc(C(=O)N/N=C/c3ccc([N+](=O)[O-])o3)c3ccccc3n2)cc1 | 46.3 | 31.3 | 100.9 | 44.2* | 20.9 | 48.8*
COc1ccccc1-n1cc2c([N+](=O)[O-])cc([N+](=O)[O-])cc2n1 | 44.6 | 30.6 | 100.9 | 49.3* | 18.3 | 37.6*
COc1ccc(CNC(=O)C2Cc3cc(S(=O)(=O)N4CCCC4)ccc3N2C(C)=O)c(OC)c1 (stereo unspecified) | 6.5 | 4.4 | 96.7 | 0.7 | 1.9 | nt
O=C(Nc1ccc(Br)cc1Br)c1cccc2c1C(=O)N(C1CCCCC1)C2 | 33.1 | 2.1 | 123.1 | 41.8* | 8.8 | 9.1
C=C(NC(C)=O)c1c(F)cccc1F | 7.8 | 0.4 | 112.2 | 6.7 | 8.5 | nt
CCOc1cccc(/C=N/NC(=S)Nc2ccccc2[N+](=O)[O-])c1O | 7.6 | -2.6 | 97.2 | 45.9* | 22.6 | 24.0
COc1cc(NC(=O)C2=C(N3CCOCC3)/C(=C/c3ccc(Cl)cc3)CC2)cc(OC)c1OC | 30.7 | 19.6 | 107.6 | 44.0* | 8.8 | 44.3*
C[C@H](CO)N1C[C@H](C)[C@@H](CN(C)S(=O)(=O)c2ccccc2)Oc2c(NC(=O)C3CCCCC3)cccc2C1=O | -3.5 | 1.2 | 104.7 | 4.0 | 15.6 | nt
Cc1ccc(SCCN2CCC(C(C)(C)C)CCC2=O)cc1 (stereo unspecified) | 38.3 | 20.9 | 93.8 | 45.0* | 7.4 | 30.1
Cc1cc(O)c(C(=O)/C=C/c2ccc(C(C)C)cc2)c(=O)o1 | 42.8 | 31.1 | 101.8 | 42.7* | 20.7 | 32.7*
COC(=O)N1C(=O)[C@@](c2ccccc2)(C2CCCC2)N1C(=O)OC | 31.0 | 36.7 | 95.7 | 41.9* | 0.9 | 32.0*
COc1ccc(Br)cc1[C@H]1[C@H]2C=CC[C@@H](C)[C@@H]2C(=O)N1Cc1ccccc1 | 12.0 | 10.2 | nt | 59.7* | 19.5 | 42.3*
COc1ccc(-n2c(C)cc(C(=O)Cn3nc(C(=O)O)c4ccccc4c3=O)c2C)cc1 | 27.1 | 24.5 | 99.5 | 17.2 | 7.7 | nt
CC1(C)NC(=O)N(CC(=O)OCC(=O)N2CCN(S(=O)(=O)c3ccccc3)CC2)C1=O | -7.2 | 0.9 | nt | -15.9 | 14.4 | nt
CCOC(=O)c1ccc(NC(=O)CCc2nc(-c3ccccc3Cl)no2)cc1 | 30.4 | 33.6 | 108.5 | 40.7* | 18.7 | 29.3*
CCN(CC)S(=O)(=O)c1ccc2oc(C(=O)N3CCc4ccccc4C3)c(C)c2c1 | 33.5 | 4.5 | 97.2 | 42.9* | 0.3 | 30.3*
CN(CC(=O)O/N=C(\N)c1ccc(Br)cc1)S(=O)(=O)c1ccccc1 | 9.5 | -3.8 | 94.2 | 49.6* | 27.7 | 43.0*
COc1ccc(NCc2nnc(SCC(=O)NCc3ccccc3)n2-c2ccccc2OC)cc1 | 12.0 | -4.5 | 93.8 | 18.5 | -11.3 | nt
COc1cc(NS(C)(=O)=O)c(OC)cc1NC(=O)c1cccc(F)c1 | 12.4 | 1.8 | 93.4 | 6.8 | 4.3 | nt
O=C(Nc1ccccc1Cl)C1CCCN(c2ncnc3c2nc2n3CCCCC2)C1 (stereo unspecified) | 40.1 | 22.2 | 132.7 | 54.1* | 15.0 | 11.6
Cn1c(=O)c2c(nc(SCC(=O)NCc3ccc4c(c3)OCO4)n2Cc2ccc(Cl)cc2)n(C)c1=O | 13.2 | 23.2 | 188.0 | 40.7* | 2.6 | 5.4
Cc1ccc(N2CC(C(=O)Nc3cccc(C(=O)NC4CC4)c3)CC2=O)cc1 (stereo unspecified) | 11.3 | 18.6 | 78.8 | 1.0 | 11.5 | nt
C=CCNC(=S)N/N=C/c1ccc(-c2cc(Cl)ccc2Cl)o1 | -23.1 | -6.4 | 95.2 | 5.6 | 8.5 | nt
CC(C)Oc1ccc(C(CC(=O)NCc2ccco2)c2ccccc2)cc1 (stereo unspecified) | 20.0 | 18.8 | 93.8 | 40.1* | 1.5 | 11.4
SMILES | tim23-1 inh | TIM10 inh | CR mimetic SO | tim10-1 inh | NALP3 yeast inh | tim10-1 conf
COc1cccc(CC(NC(C)=O)C(=O)NC2CCN(C(=O)C3CCCCC3)CC2)c1OC (stereo unspecified) | 4.6 | -13.9 | nt | 5.2 | 12.9 | nt
COc1ccc(Cn2c(SCc3cc(C)ccc3C)nc3cc(OC)c(OC)cc3c2=N)cc1 | 2.6 | -38.7 | 103.2 | 59.1* | 28.8 | 33.9*
COc1cc(Cl)c(C)cc1NC(=O)CSc1nnc(CCC(=O)O)c(=O)[nH]1 | -6.9 | 13.9 | 102.0 | 3.3 | -0.7 | nt
CC(=O)N(CCN(C)C)c1nc2cc3c(cc2s1)OCCO3 | -9.8 | 2.2 | 99.1 | -6.5 | 14.5 | nt
CC(C)(C)c1ccc(-n2ncc3c2CCCC3NC(=O)CCN2CCCO2)cc1 (stereo unspecified) | 13.7 | 9.0 | 91.6 | -6.9 | 4.7 | nt
COc1cccc(NC(=O)CSc2c3c(nc4ccccc24)CCCC3)c1 | 33.9 | 31.2 | 93.1 | 42.6* | 2.6 | 25.6
COc1ccc(OCC(=O)O/N=C(\N)Cc2cccs2)cc1 | 10.7 | 15.5 | 99.4 | 18.6 | 24.5 | nt
CCOC(=O)COc1ccc(/C=C2\NC(=S)N(CC)C2=O)cc1 | 27.2 | 18.4 | 83.4 | 40.0 | 2.3 | 25.4
COc1ccc(S(=O)(=O)N2CCCC(C(=O)N3CCCC3)C2)cc1OC (stereo unspecified) | 4.5 | 6.0 | 93.7 | 1.7 | -9.5 | nt
Cc1cc(C)nc(SCC(=O)N/N=C/c2ccc3c(c2)OCO3)n1 | 7.3 | -5.2 | 101.5 | -5.1 | 11.4 | nt
Cc1cccc2[nH]c3c(N4CCC5(CC4)OCCO5)ncnc3c12 | 32.8 | 22.4 | 95.8 | 50.7* | 2.1 | 32.0*
O=C(Nc1ccccc1C(=O)OCC(=O)c1c[nH]c2ccccc12)c1ccco1 | 25.8 | 18.6 | 75.2 | 27.9 | 15.2 | nt
CC(Oc1ccc(Br)cc1)C(=O)NCC1(N2CCCCC2)CCCCC1 (stereo unspecified) | 9.5 | 3.8 | 107.4 | -2.5 | 11.2 | nt
COc1ccc(C(=O)CSc2ccc(-c3ccccc3)nn2)cc1 | 21.2 | 7.2 | 89.1 | -14.6 | 31.5 | nt
O=C(CSC1=N/C(=C/c2ccc(Cl)c(Cl)c2)C(=O)N1c1ccccc1F)NC1CC1 | 25.4 | 7.2 | 103.6 | 28.4 | 21.4 | nt
O=C(Nc1nc2ccccc2s1)C1CC(=O)N(c2ccccc2)C1 (stereo unspecified) | 11.2 | 17.9 | 99.2 | 21.2 | 2.6 | nt
Cc1ccc(-c2csc(N3CCN(CCCn4c(C(F)(F)F)nc5ccccc54)CC3)n2)cc1 | 3.7 | 10.0 | 98.4 | 22.5 | 0.4 | nt
N#Cc1ccccc1S(=O)(=O)N1CCN(C(=O)C2CCC2)CC1 | -2.0 | -1.8 | 83.0 | 96.6* | 18.0 | 3.7
O=C(CCC(=O)Nc1ccccc1)NNS(=O)(=O)c1ccc(Cl)cc1 | -10.5 | 3.6 | 132.8 | -7.6 | 7.0 | nt
CCOc1cc(S(=O)(=O)Nc2ccc(CC)cc2)ccc1Cl | 45.8 | 33.4 | 103.3 | 59.2* | 20.7 | 25.1
Cc1cccc(C)c1NC(=S)NN(Cc1ccccc1)c1ccccc1 | 0.1 | -0.2 | 105.2 | 27.2 | 10.7 | nt
CN1CCCN(C(c2ccccc2)c2ccc(Cl)cc2)CC1 (stereo unspecified) | 27.0 | 23.7 | 94.4 | 49.6* | 43.4 | 34.0*
